Calls of active or inactive are those of the source. Unless noted, how the calls were made is not given here.
How the values were obtained:
[1] = system: Wnt5a (protein binding on small-molecule microarray); test: small molecules binding Wnt5a protein – biophysical, small-molecule microarray, 635/667 nm fluorescence, primary screen (AID 1142); settings: 635 nm fluorescence, higher = more signal;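 further: fluorescence read at 667 nm with signal to noise per printed feature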
[2] = ATP-based viability of Huh7 replicon cells – cell-based, CellTiter-Glo luminescence, basal, 48 h, cytotoxicity control for HCV replication inhibitor project, primary screen (AID 1143); settings: higher = more signal, called active from +8 up or from −8 down;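 further: Huh7 hepatoma cells carrying a hepatitis C replication reporter with no stimulus; test concentration not given here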
[3] = Pseudomonas biofilm growth suppression – PAO1 strain, BacTiter-Glo luminescence, LB-PBS, primary screen (AID 1144); settings: P. aeruginosa PAO1 biofilm, 12 h, higher = more signal
[4] = basal CRE-LacZ reporter activity in PC12 – cell-based, unstimulated, primary screen (AID 1145); settings: no forskolin, luminescence, 4.5 h, higher = more signal, called active from +8 up or from −8 down
[5] = forskolin-driven CRE-LacZ activity in PC12 – cell-based, CRE-LacZ reporter, forskolin-stimulated, primary screen (AID 1146); settings: luminescence, 4.5 h, higher = more signal, called active from +8 up or from −8 down;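 further: PC12 cells with 6xCRE LacZ reporter stimulated by forskolin 10 µM; beta-galactosidase reporter signal reflecting CREB driven transcription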
[6] = target: Streptavidin (Streptomyces avidinii) (UniProt P22629); test: compounds binding control protein streptavidin – biophysical, small-molecule microarray, 635/667 nm fluorescence, artefact control for SMM compound annotation, primary screen (AID 1147); settings: higher = more signal;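 further: signal reflects streptavidin binding to arrayed compounds as a control protein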
[7] = probe aInhba binding on compound microarray – biochemical, small-molecule microarray, 635/667 nm fluorescence, primary screen (AID 1148); settings: higher = more signal;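 further: score merges 667nm spot fluorescence with signal-to-noise for antibody binding to printed compounds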
Torsin-1A (Homo sapiens) [8] = target: Torsin-1A (Homo sapiens) (UniProt O14656); test: TOR1A wild-type binding on microarray – cell lysate, small-molecule microarray, lysate, 635/667 nm, primary screen (AID 1149); settings: COS7 hTOR1A-WT lysate, 635 nm fluorescence, higher = more signal
Torsin-1A (Homo sapiens) [9] = target: Torsin-1A (Homo sapiens) (UniProt O14656); test: torsin A mutant lysate binding on microarrays – cell lysate, small-molecule microarray, COS7 lysate, 635/667 nm fluorescence, primary screen (AID 1150); settings: COS7 hTOR1A mutant lysate, 635 nm fluorescence, higher = more signal;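 further: score pools 667 nm emission and signal to noise measuring lysate protein binding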
[10] = system: Sonic hedgehog protein (Shh); test: Sonic hedgehog microarray binding compounds – biochemical, small-molecule microarray, 635/667 nm fluorescence, primary screen (AID 1151); settings: 635 nm fluorescence, higher = more signal;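 further: Shh protein binding to compounds spotted on small-molecule microarray slides; score combines spot fluorescence intensity with signal-to-noise across triplicate slides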
[11] = optical density shifts of acrAB sulA E. coli – strain DRC41, OD650, 48 h, E. coli filamentation inducer project, primary screen (AID 1152); settings: higher = more signal, called active from +8 up or from −8 down;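 further: E. coli MC1000 strain DRC41 lacking acrAB efflux pump and sulA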
[12] = probe aLefty1 binding on compound microarray – biochemical, small-molecule microarray, 635/667 nm fluorescence, primary screen (AID 1153); settings: higher = more signal;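 further: score merges spot fluorescence with signal-to-noise ratio from the scanned slide images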
[13] = plasmodial surface anion channel blockers, osmotic lysis – cell-based, P. falciparum Indochina, OD700, 1 h, primary screen (AID 1154); settings: P. falciparum Indochina infected RBC osmotic lysis, higher = more signal, called active from +8 up or from −8 down
[14] = plasmodial surface anion channel blockers, osmotic lysis – cell-based, P. falciparum Indochina, OD700, 2 h, primary screen (AID 1155);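 further: lysis reports solute entry through the parasite surface anion channel PSAC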; settings: P. falciparum Indochina infected erythrocytes, higher = more signal, called active from +8 up or from −8 down
[15] = changes in parasitized red cell lysis, either direction – P. falciparum Indochina, OD700, 3 h, PSAC antagonist project, primary screen (AID 1156); settings: P. falciparum-infected erythrocytes, osmotic lysis, higher = more signal, called active from +8 up or from −8 down
[16] = plasmodial surface anion channel blockers, osmotic lysis – cell-based, P. falciparum Indochina, OD700, 18 h, primary screen (AID 1157); settings: P. falciparum Indochina infected erythrocytes, osmotic lysis OD700, 18 h; higher = more signal, called active from +8 up or from −8 down
[17] = S6 kinase pathway phospho-S6 level changes – cell-based, A549, cytoblot, luminescence, serum-stimulated, primary screen (AID 1158); settings: 5 h, higher = more signal;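 further: serum-stimulated A549 lung adenocarcinoma cells; signal is phosphorylated S6 detected by cytoblot immunostaining with HRP secondary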
[18] = target: NADPH oxidase 2 (Homo sapiens) (UniProt P04839); test: compounds shifting NOX2 Amplex Red fluorescence – cell-based, HEK293-NOX2, PMA-stimulated, NOX inhibitor project, primary screen (AID 1159); settings: 45 min, higher = more signal, called active from +8 up or from −8 down; further: test concentration not given here
[19] = target: NADPH oxidase 4 (Homo sapiens) (UniProt Q9NPH5); test: compounds shifting NOX4 Amplex Red fluorescence – cell-based, HEK293-NOX4, tetracycline-induced, NOX inhibitor project, primary screen (AID 1160); settings: HEK293-NOX4, Amplex Red H2O2 fluorescence, 45 min; higher = more signal, called active from +8 up or from −8 down
[20] = target: NADPH oxidase 5 (Homo sapiens) (UniProt Q96PH1); test: compounds shifting NOX5 Amplex Red fluorescence – cell-based, HEK293-NOX5, NOX inhibitor project, primary screen (AID 1161); settings: HEK293-NOX5, ionomycin, 45 min, higher = more signal
Sequence of NADPH oxidase 5 (Homo sapiens) (Q96PH1 whole entry, looked up): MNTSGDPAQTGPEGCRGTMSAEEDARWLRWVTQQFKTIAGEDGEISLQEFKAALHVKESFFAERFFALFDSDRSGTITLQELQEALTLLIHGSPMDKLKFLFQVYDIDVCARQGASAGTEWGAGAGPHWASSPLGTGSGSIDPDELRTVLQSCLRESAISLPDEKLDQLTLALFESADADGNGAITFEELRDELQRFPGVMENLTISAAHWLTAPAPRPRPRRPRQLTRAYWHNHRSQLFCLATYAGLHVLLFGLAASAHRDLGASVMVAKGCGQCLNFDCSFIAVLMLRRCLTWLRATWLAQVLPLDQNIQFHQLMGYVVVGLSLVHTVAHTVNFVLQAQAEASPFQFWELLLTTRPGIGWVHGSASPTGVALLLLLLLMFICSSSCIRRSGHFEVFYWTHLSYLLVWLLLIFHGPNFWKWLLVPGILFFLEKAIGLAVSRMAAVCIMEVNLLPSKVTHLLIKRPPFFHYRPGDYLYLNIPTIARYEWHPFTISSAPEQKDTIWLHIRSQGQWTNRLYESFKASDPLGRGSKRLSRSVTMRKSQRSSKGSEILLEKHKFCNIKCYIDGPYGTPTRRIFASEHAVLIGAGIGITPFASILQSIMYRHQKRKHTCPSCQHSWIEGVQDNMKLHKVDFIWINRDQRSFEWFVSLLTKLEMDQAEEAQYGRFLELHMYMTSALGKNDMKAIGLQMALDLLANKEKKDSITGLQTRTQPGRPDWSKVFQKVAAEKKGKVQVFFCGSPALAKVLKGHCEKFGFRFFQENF

Sequence of NADPH oxidase 4 (Homo sapiens) (Q9NPH5 whole entry, looked up): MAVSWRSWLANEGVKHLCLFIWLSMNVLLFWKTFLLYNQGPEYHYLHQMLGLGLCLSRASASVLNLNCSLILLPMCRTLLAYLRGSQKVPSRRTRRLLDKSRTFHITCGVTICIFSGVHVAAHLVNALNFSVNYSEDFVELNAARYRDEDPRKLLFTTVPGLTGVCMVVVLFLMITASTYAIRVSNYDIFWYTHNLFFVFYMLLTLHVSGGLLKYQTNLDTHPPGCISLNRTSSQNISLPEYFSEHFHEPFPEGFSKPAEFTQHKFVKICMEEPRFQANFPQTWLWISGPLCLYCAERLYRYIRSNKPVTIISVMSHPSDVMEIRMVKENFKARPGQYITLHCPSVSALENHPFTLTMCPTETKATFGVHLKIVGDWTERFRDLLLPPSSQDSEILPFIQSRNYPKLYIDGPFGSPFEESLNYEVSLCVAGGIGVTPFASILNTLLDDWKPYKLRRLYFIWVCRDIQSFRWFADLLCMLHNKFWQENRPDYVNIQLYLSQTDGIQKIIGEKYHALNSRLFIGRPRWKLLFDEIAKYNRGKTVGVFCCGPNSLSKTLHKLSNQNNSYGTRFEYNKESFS
Sequence of NADPH oxidase 2 (Homo sapiens) (P04839 whole entry, looked up): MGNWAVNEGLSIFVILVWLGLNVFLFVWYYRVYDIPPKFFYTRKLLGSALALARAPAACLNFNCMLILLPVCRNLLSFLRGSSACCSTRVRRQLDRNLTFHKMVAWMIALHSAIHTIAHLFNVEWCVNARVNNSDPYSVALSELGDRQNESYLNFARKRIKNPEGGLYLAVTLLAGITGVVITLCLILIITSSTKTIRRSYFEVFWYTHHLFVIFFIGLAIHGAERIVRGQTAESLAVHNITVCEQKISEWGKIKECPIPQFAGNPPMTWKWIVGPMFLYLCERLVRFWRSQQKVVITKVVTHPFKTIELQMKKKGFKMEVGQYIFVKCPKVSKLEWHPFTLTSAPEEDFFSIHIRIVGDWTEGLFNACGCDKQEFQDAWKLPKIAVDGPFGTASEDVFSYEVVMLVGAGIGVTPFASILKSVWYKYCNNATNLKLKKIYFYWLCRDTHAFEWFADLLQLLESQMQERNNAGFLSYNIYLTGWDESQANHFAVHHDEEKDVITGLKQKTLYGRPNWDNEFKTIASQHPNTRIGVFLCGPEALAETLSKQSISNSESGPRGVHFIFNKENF
Sequence of Torsin-1A (Homo sapiens) (O14656 whole entry, looked up): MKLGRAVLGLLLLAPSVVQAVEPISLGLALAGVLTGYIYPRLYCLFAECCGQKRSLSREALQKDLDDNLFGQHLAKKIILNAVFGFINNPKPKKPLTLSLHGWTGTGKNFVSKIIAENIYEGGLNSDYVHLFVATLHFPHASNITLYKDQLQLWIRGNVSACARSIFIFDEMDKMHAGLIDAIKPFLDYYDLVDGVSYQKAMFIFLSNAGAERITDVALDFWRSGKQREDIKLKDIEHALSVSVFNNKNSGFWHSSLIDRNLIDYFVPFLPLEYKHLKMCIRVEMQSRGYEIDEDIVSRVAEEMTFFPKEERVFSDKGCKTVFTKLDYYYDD
Sequence of Streptavidin (Streptomyces avidinii) (P22629 whole entry, looked up): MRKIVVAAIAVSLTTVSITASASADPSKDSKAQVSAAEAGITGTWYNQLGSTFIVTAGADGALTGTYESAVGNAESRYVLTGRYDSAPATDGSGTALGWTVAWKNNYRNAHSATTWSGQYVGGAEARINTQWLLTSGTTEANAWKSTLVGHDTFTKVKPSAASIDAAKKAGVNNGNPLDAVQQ

| SMILES | composite z-score [1] | z-score [2] | z-score [3] | z-score [4] | z-score [5] | composite z-score [6] | composite z-score [7] | composite z-score (Torsin-1A (Homo sapiens) [8]) | composite z-score (Torsin-1A (Homo sapiens) [9]) | composite z-score [10] | z-score [11] | composite z-score [12] | z-score [13] | z-score [14] | z-score [15] | z-score [16] | z-score [17] | z-score [18] | z-score [19] | z-score [20] |
| --- | --- | --- | --- | --- | --- | --- | --- | --- | --- | --- | --- | --- | --- | --- | --- | --- | --- | --- | --- | --- |
| NCCCCCNC(=O)[C@@H]1C[C@@H]2C(=O)N[C@@H](CCCCN)C(=O)N2[C@@H]1c1cccc(OCCO)c1 | 0.331 | 0.21 (inactive) | -0.85 (inactive) | -0.541 (inactive) | -0.304 (inactive) | 0.302 | -0.331 | 0.247 | -0.02 | 1.55 | 1.17 (inactive) | -0.432 | 0.539 (inactive) | 0.0681 (inactive) | 1.24 (inactive) | 0.0802 (inactive) | -0.157 | 0.141 (inactive) | 0.557 (inactive) | 0.582 |
| [N-]=[N+]=Nc1ccccc1[C@@H]1OC(c2ccc(OCCCO)cc2)=N[C@]1(CCS(=O)(=O)c1ccccc1)C(=O)NCCN1CCOCC1 | 0.391 | -4.79 (inactive) | -0.124 (inactive) | 0.549 (inactive) | -1.18 (inactive) | 0.637 | 0.109 | 1.13 | 1.15 | -0.252 | 0.0992 (inactive) | 0.417 | 27.4 (active) | 20.8 (active) | 1.9 (inactive) | 0.667 (inactive) | 1.12 | -3.49 (inactive) | -0.729 (inactive) | -1.84 |
| C#CCNC(=O)[C@H](Cc1ccccc1)NC(=O)[C@@H](N=[N+]=[N-])C(C)C | 0.0696 | -0.0943 (inactive) | 0.0632 (inactive) | 0.0918 (inactive) | -0.462 (inactive) | -0.0247 | -0.025 | 0.0696 | 0.892 | 0.539 | 0.367 (inactive) | -0.145 | 0.0059 (inactive) | 0.705 (inactive) | 0.0901 (inactive) | 0.405 (inactive) | -0.52 | 0.291 (inactive) | -0.18 (inactive) | 0.323 |
| O=C1C[C@@](C(=O)NCC(F)(F)F)(c2ccc([N+](=O)[O-])cc2)[C@@H](c2ccc(CO)cc2)N1C1CCCCC1 | 0.247 | -1.97 (inactive) | 0.0325 (inactive) | 0.854 (inactive) | -0.369 (inactive) | 0.579 | 0.101 | 1.36 | 1.57 | 1.22 | -0.0786 (inactive) | 0.517 | 1.18 (inactive) | -0.105 (inactive) | 1.29 (inactive) | -0.0879 (inactive) | -0.429 | 0.166 (inactive) | 0.24 (inactive) | 0.104 |
| C=CCOC(=O)[C@H]1[C@@H]2C(=O)O[C@@H](c3ccccc3)[C@@H](c3ccccc3)N2[C@@H](c2ccc(OCCOC(=O)[C@H]3C[C@H]4C(=O)N[C@@H](CCCC[N+](C)(C)C)C(=O)N4[C@H]3c3cccc(OCCO)c3)cc2)[C@]12C(=O)Nc1ccc(I)cc12 | 0.419 | -0.587 (inactive) | -1.08 (inactive) | 0.415 (inactive) | -0.0044 (inactive) | -0.0117 | -0.13 | 0.485 | 0.29 | 1.03 | 0.039 (inactive) | -0.17 | 3.12 (inactive) | 2.53 (inactive) | 1.58 (inactive) | 1.68 (inactive) | 0.4 | 0.822 (inactive) | 0.0287 (inactive) | 0.14 |
| [N-]=[N+]=Nc1ccccc1C[C@]1(C(=O)NCc2ccccc2)N=C(c2ccc(OCCCO)cc2)O[C@H]1c1ccccc1 | 0.307 | -3.03 (inactive) | -0.523 (inactive) | -0.585 (inactive) | 1.15 (inactive) | 1.44 | 0.192 | 0.403 | 0.687 | -0.312 | 0.383 (inactive) | 0.394 | 17.6 (active) | 3.08 (inactive) | 1.14 (inactive) | 0.786 (inactive) | -0.16 | -0.172 (inactive) | 1.45 (inactive) | 1.03 |
| COC(=O)[C@@]1(Cc2ccccc2)[C@H]2c3cc(C(=O)N4CCCC4)n(Cc4cc(F)cc5c4OCOC5)c3C[C@H]2CN1C(=O)c1ccccc1 | 0.503 | 0.147 (inactive) | -0.511 (inactive) | -0.185 (inactive) | 0.444 (inactive) | 0.503 | 0.0982 | -0.0566 | 1.26 | -0.457 | -1.14 (inactive) | 0.0752 | 2.98 (inactive) | 0.589 (inactive) | 0.804 (inactive) | 0.715 (inactive) | -0.163 | 0.768 (inactive) | 0.0378 (inactive) | -0.652 |
| O=C1O[C@@H](c2ccccc2)[C@@H](c2ccccc2)N2[C@@H](c3ccc(O)cc3)[C@]3(C(=O)Nc4ccc(C#CCCO)cc43)[C@@H](C(=O)NC[C@H](O)c3ccccc3)[C@H]12 | -0.738 | 0.058 (inactive) | 0.142 (inactive) | -1.15 (inactive) | -0.869 (inactive) | -0.791 | -0.128 | -0.664 | 0.229 | 0.304 | 0.646 (inactive) | 0.279 | 2.75 (inactive) | 0.31 (inactive) | 0.283 (inactive) | 0.0695 (inactive) | -0.318 | -0.247 (inactive) | -0.718 (inactive) | -0.159 |
| CCCN1C(=O)[C@]2(Cc3ccccc3)N=C(c3ccc(OCCCO)cc3)O[C@@H]2c2ccccc21 | 1.19 | -5.27 (inactive) | -0.204 (inactive) | 1.04 (inactive) | -1.11 (inactive) | 0.501 | 0.872 | 0.317 | 0.773 | 1.84 | 0.655 (inactive) | 0.268 | 34 (active) | 27.2 (active) | 1.25 (inactive) | 4.25 (inactive) | 1.56 | -2.25 (inactive) | 0.187 (inactive) | -1.27 |
